This is one part of a sample in which hits are shown more often than they occur.
Tb PYK inh = blocks Trypanosoma brucei pyruvate kinase; TbPYK enzyme, Kinase-Glo Plus ATP luminescence, 45 min; Potency, µM (top dose mostly 76.8 µM), without a hit: at the highest dose activity, negative = inhibition, usual class: inhibitors; Q57TT1; hit rate 0.12% among 410,000; AID 624173; further: potency means the concentration at half of the fitted maximal effect; on the % scale 0 is the no-effect control and ±100 the full control effect; nearly all actives have a fitted effect of over 50% in size
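Readout: single end-point luminescence (Kinase-Glo Plus, 10 min). Reaction conditions were TbPYK/substrate plus 130 uM ADP, 45 min at RT, pH 7.2 TEA buffer. No-enzyme wells served as controls, and data were normalized before concentration-response fitting.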
CHX counter = affects cycloheximide protein synthesis inhibition readout, counter-screen; max response, %; hit rate 12% among 300,000; cell reporter, cycloheximide protein synthesis inhibition counterscreen; AID 2314; in the data active means max response mostly above about 13%, no sharp cut-off; inactive means mostly below about 14%; further: read at 38.3 µM for the half of the compounds with a filed dose; 0% is about no effect
Sm TGR inh = inhibitors of Schistosoma mansoni thioredoxin glutathione reductase. Q962Y6. purified TGR, DTNB reduction, TNB absorbance 405 nm. Potency, µM (highest dose often 114 µM), for the others: at the highest dose activity change, negative = inhibition, actives largely listed as inhibitors. hit rate 3% among 360,000; further: potency means the concentration at half of the fitted maximal effect; on the % scale 0 is the no-effect control and ±100 the full control effect; nearly all actives have a fitted effect of over 60% in size
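First, TGR (20 nM dispensed) and NADPH were mixed with compound. Second, a 15 min room-temperature incubation followed. Third, further NADPH and then DTNB were added to start the reaction. Finally, TNB absorbance was monitored kinetically.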
Shiga inhibitor = Shiga toxin inhibition. inhibition, % at 38.7 µM. Vero cells, Shiga toxin protein synthesis inhibition reporter. hit rate 9.2% among 290,000; in the data active means inhibition mostly above about 28%, no sharp cut-off; inactive means mostly below about 43%; further: 0% is about no effect
LmPK inhibitor = LmPK (Leishmania mexicana) enzyme inhibition; Q27686; purified LmPK, Kinase-Glo ATP luminescence, 1 h; Potency, µM (highest dose often 57.5 µM), without a hit: at the highest dose activity change, negative = inhibition, usual class: inhibitors; hit rate 0.37% among 290,000; AID 1721; further: potency means the concentration at half of the fitted maximal effect; on the % scale 0 is the no-effect control and ±100 the full control effect
Target sequence (Q27686 whole entry, looked up): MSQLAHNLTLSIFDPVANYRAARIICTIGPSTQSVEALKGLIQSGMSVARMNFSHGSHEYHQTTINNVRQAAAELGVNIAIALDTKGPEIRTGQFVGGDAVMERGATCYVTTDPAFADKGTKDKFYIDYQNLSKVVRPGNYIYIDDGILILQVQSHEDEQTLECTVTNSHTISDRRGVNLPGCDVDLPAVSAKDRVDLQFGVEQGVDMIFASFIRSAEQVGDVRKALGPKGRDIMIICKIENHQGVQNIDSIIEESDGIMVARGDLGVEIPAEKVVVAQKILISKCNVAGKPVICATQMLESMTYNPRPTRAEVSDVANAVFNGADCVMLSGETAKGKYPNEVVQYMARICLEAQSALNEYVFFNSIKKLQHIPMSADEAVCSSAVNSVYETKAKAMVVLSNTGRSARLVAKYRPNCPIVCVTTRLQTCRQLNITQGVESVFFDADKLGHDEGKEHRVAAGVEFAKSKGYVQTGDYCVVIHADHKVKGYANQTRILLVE
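Pyruvate kinase activity monitored as ATP production (luciferase luminescence). Conditions: 0.1 nM enzyme, 0.5 mM PEP, 0.1 mM ADP, 1 h, RT; normalized against uninhibited and no-enzyme wells.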
FBPA Giardia inh = inhibitors of Giardia lamblia fructose-1,6-bisphosphate aldolase; purified Giardia FBPA; Potency, µM (series often up to 59.6 µM), without a hit: at the highest dose activity, negative = inhibition, usual class: inhibitors; hit rate 0.71% among 290,000; further: potency means the concentration at half of the fitted maximal effect; on the % scale 0 is the no-effect control and ±100 the full control effect; nearly all actives have a fitted effect of over 55% in size
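Giardia FBPA (40 nM reagent) was preincubated 10 min at RT with compound (up to 57.5 uM final), then substrate plus GAPDH/TPI/NAD/arsenate coupling system with diaphorase/resazurin was added; resorufin fluorescence (525/598 nm) was read after 20 min.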
* = called active by the depositor; ? = inconclusive; / = no result shown; [ ] = remark or other dose. Unless noted, the call rests on the fitted dose curve; in most records, active means well fitted curve in the direction sought with a large enough effect; inconclusive means small, poorly fitted or top-dose-only effect, or another doubt; inactive means no such curve, though single readings can be large; an effect the other way counts as inactive or inconclusive.

SMILES	Tb PYK inh	CHX counter	Sm TGR inh	Shiga inhibitor	LmPK inhibitor	FBPA Giardia inh
COC(=O)[C@H](CC(C)C)NC(=O)Nc1ccc2c(c1)OCCO2	3.5%	32.8*	0.0%	92.7*	-1.8%	2.7%
COc1ccc(OC)c(C(=O)N/N=C/c2ccccn2)c1	-1.3%	30.5*	0.1%	75.5*	1.5%	3.9%
O=C(Cc1cccc2ccccc12)Nc1nc2ccccc2[nH]1	10.7%	-1.7	8.8%	-38.8	0.3%	2.2%
N/C(=N\OC(=O)Cc1ccc(Cl)cc1)c1ccccn1	-9.8%	19.9*	9.8%	31.5	-13.1%	5.0%
CN(C(=O)COC(=O)c1n[nH]c(=O)c2ccccc12)c1ccccc1	4.6%	/	-6.7%	/	/	/
Cc1ccc2c(c1)N=C(c1ccccc1)CC(C(Cl)Cl)=N2	-18.8%	37.3*	15.8µM*	83.9*	?	?
CCc1ccc2[nH]c3nc(SCCN4CCOCC4)nnc3c2c1	-7.4%	20.9*	-1.8%	17.4*	-6.1%	9.8%
CN(C)C(CNC(=O)c1cccc(S(=O)(=O)Nc2ccc(SC(F)F)cc2)c1)c1ccccc1 (stereo not given)	-8.5%	/	/	/	/	/
c1cnc2c(OCc3nc4ccccc4[nH]3)cccc2c1	7.4%	61.8*	-5.4%	77.8*	-6.1%	?
CCCOc1ccc(C(=O)Nc2ccc(Cl)cn2)cc1	-4.5%	30.4*	6.2%	76.7*	?	-3.0%
O=C(NC(Cc1ccccc1)C(=O)O)/C(=C\c1ccco1)NC(=O)c1ccco1 (stereo not given)	-12.9%	19.1*	-1.0%	18.5	3.2%	-0.5%
COc1ccc2nc(NCCO)[nH]c2c1	-1.6%	2.3	-0.8%	1.7	-1.8%	7.1%
COC(=O)c1ccc(N)c(N=CC2=C(O)CC(C)(C)CC2=O)c1	-0.2%	50.2*	-1.0%	18.7*	0.8%	-11.5%
CC(=O)Nc1ccccc1-c1nc2ccccc2n(C(C)C(=O)Nc2cccc(C)c2C)c1=O (stereo not given)	-1.3%	/	-8.2%	/	/	/
COCCNC(=S)Nc1ccc([N+](=O)[O-])cc1C	-5.5%	2.9	?	9.1	2.3%	-7.4%
CCOc1ccc2[nH]c3c(NCC(C)C)ncnc3c2c1	3.3%	33.2*	4.9%	59.2*	4.3%	10.4%
Nc1nnn(Cc2ccccc2)n1	3.6%	-1.2	-3.1%	-4.0	-5.6%	3.9%
COc1ccc(Br)cc1CNCc1c(C(=O)O)c(C)n(Cc2ccccc2C)c1C	-2.9%	/	-11.4%	/	/	/
CC(=O)NC(CCS(C)(=O)=O)C(=O)Nc1ccc2c(c1)OCO2 (stereo not given)	1.2%	-1.9	-15.2%	4.3	0.0%	-20.6%
CCCNC(=O)COC(=O)c1n[nH]c2ccccc12	3.4%	1.1	1.8%	23.0	-1.4%	0.9%
COc1ccc(NC(=O)N2CCCC3(CCN(C(=O)c4c(C)noc4C)CC3)C2)cc1	-9.3%	/	/	/	/	2.1%
Cc1sc(NC(=O)c2ccco2)nc1-c1ccc2c(c1)CC(C)N2C(=O)C1CC1 (stereo not given)	-13.3%	30.6*	-34.1%	175.2*	-4.9%	-12.9%
O=[N+]([O-])c1cc([As](=O)(O)c2ccc(O)c([N+](=O)[O-])c2)ccc1O	32.9%	4.6	14.1µM*	-7.6	17.0%	-17.8%
Cc1ccc(N2C(=O)C3ON(c4ccccc4)C(CC(C)C)C3C2=O)cc1 (stereo not given)	-1.0%	9.3*	-7.9%	20.9	2.6%	-0.6%
CNNC	/	/	/	/	/	11.2µM*
SMILES	Tb PYK inh	CHX counter	Sm TGR inh	Shiga inhibitor	LmPK inhibitor	FBPA Giardia inh
CC(C)(C)c1ccc(N=C2SCC(=O)N2Cc2cccs2)cc1	5.4%	46.9*	11.7%	49.7*	-0.8%	-18.5%
COc1ccc(-c2cc(-c3ccccc3)nc3c2COc2ccccc2-3)cc1	2.8%	/	10.5%	/	/	/
Cc1sc(N)c(C(=O)c2ccccc2)c1C	?	-2.8	/	-8.2	-2.0%	-6.7%
c1ccc2[nH]c(NCc3ccc4c(c3)OCO4)nc2c1	2.9%	34.4*	/	62.7*	-11.2%	-7.3%
CSc1nc(-c2ccccc2)cn1-c1ccc(NC(C)=O)cc1	-16.9%	34.6*	8.6%	79.2*	-16.4%	12.7%
O=C(NC(=O)c1c(F)cccc1F)Nc1cccc(Oc2ncc(Cl)cn2)c1	-7.7%	/	/	/	/	/
CC1COc2c3ccccc3nn21 (stereo not given)	-13.0%	/	/	/	/	/
Nc1ncnc(Nc2ccccc2)n1	0.2%	/	1.3%	/	/	/
Cc1ccc(NC(=O)C(=O)NCc2ccc(Cl)cc2)cc1	4.0%	/	19.0%	/	/	/
Cn1c(=O)oc2cc(S(=O)(=O)N3CCC(C(=O)N4CCN(c5ccc(Cl)cc5)CC4)CC3)ccc21	0.2%	/	-8.4%	/	/	/
COC(=O)Nc1ccc(S(=O)(=O)N2CCCCC2C(=O)NCc2ccco2)cc1 (stereo not given)	-6.3%	-4.0	-8.6%	3.4	2.5%	2.3%
CN1CCN(Cc2c(O)ccc3occ(C(=O)c4ccccc4)c23)CC1	-3.0%	8.6	-21.2%	1.9	8.2%	-7.0%
O=C(Nc1cc(-c2ccccc2)[nH]n1)c1ccc(Cl)cc1	7.0%	50.7*	1.1%	87.6*	2.8%	-1.0%
Cc1nc(N)[nH]c(=O)c1CCCNc1ccc([N+](=O)[O-])cc1	-0.9%	/	/	/	/	/
Cc1ccc(S(=O)(=O)C(CNC(=O)C(=O)NCCc2ccccc2)c2ccco2)cc1 (stereo not given)	-0.5%	/	44.7µM*	/	/	/
Cc1ccccc1OCC(=O)Nc1ccc(OCc2cc(=O)n3ccccc3n2)cc1	-8.2%	/	5.1%	/	/	/
Clc1ccc(CSc2ccc(-c3cccnc3)nn2)cc1	1.6%	27.1*	-2.0%	32.9	-4.3%	-4.4%
CCOC(=O)C/C(=N\Nc1ncnc2ccccc12)c1ccccc1	2.1%	35.2*	-16.5%	86.7*	-3.2%	10.0%
Cc1ccc(NC(=O)N2CCN(c3nnc(C)c4c(C)n(-c5ccccc5)nc34)CC2)cc1Cl	3.8%	/	-6.8%	/	/	/
CN(C)C(CNC(=O)c1ccc(C(F)(F)F)cc1)c1ccco1 (stereo not given)	-7.3%	17.4*	-14.0%	17.1	-7.1%	/
N#Cc1c(/N=C/c2ccc(-c3ccc(C(=O)O)c(Cl)c3)o2)sc2c1CCCC2	-13.1%	/	-18.0%	/	/	/
Cc1ccccc1OCC(=O)NCC(c1ccc(Cl)cc1)N1CCOCC1 (stereo not given)	1.1%	/	3.9%	/	/	/
CCOC(=O)CSc1nc2cc3c(cc2c(=O)n1CCCCCC(=O)NCc1ccc(OC)cc1)OCO3	0.7%	/	0.5%	/	/	/
NC(=O)c1ccc(NC(=O)COC(=O)/C=C/c2ccc3c(c2)OCO3)cc1	-0.9%	26.1*	4.7%	66.0*	-4.3%	2.1%
CC1(C)O[C@@H]2C[C@H]3[C@H]4C[C@H](F)C5=CC(=O)C=C[C@@]5(C)[C@@H]4[C@H](O)C[C@]3(C)[C@]2(C(=O)CO)O1	1.9%[33.2 µM]	/	/	/	/	0.7%[21.7 µM]
CN(C(=O)COC(=O)c1n[nH]c2ccccc12)c1ccccc1	0.1%	26.7*	11.6%	41.0	15.4%	6.3%
O=C(Nc1ccc(F)cc1)Nc1ccc2c(c1)OCO2	1.6%	-2.3	-18.6%	11.7	-7.2%	/
